# The panel holds about 83,000 compounds, 20% with a hit somewhere; the sample as a whole holds those more often.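 Each cell line was grown in a 96-well plate and treated with one concentration of compound for 48 hours. Values below 10 were considered active.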 Unmarked numbers belong to inactive results. Active and inactive are the calls of the source.
# Tested on: TK-10 renal
# Assay: NCI-60 one-dose screen, 48 h (100 = growth as untreated, 0 = no growth, -100 = all killed)
# Settings: 10 µM unless noted
# Protocol: Growth inhibition of the TK-10 human tumor cell line is measured as a screen for anti-cancer activity. Cells are grown in 96 well plates and exposed to the test compound for 48 hours. Compounds are tested at a single concentration, which is 10^-5 M for most compounds. The reported endpoint is percent growth (GI% or GIPRCNT), where numbers from 0 - 100% represent growth inhibition, and numbers from -100% - 0 represent cell death. For example, a value of 40 represents 60% growth inhibition. A value of 0 means no net growth occurred over the course of the experiment. A value of -40 indicates 40% of cells at the beginning of the experiment died by the end of the experiment. A value of -100 means all cells are dead at the end of the experiment.
# NCI-60 Human Tumor Cell Lines Screen was performed using the standard one-dose NCI protocol, which is described in more detail at https://dtp.cancer.gov/discovery_development/nci-60/default.htm.
# Compounds with GIPRCNT values below 10 were considered active. Activity score was based on GIPRCNT using the following formula: […]
# Score is 0 for GIPRCNT values of 100 or above, 50 for GIPRCNT values of 0, and 100 for GIPRCNT values of -100.
row,SMILES,growth
1,CC1=CCC(OC(=O)C(C)(C)CCC(O)(C(=O)OC2(C(C)C)CCC3(C)OC3C2)C(C)C)(C(C)C)CC1 (stereo not given),-99.2% (active)
2,CCN1C(=O)N(CC)C2Nn3c(s/c(=C\c4ccccc4F)c3=O)=NC21 (stereo not given),87.2%
3,CCn1c(-c2nonc2Nc2ccc(OC)cc2)nc2ccccc21,101%
4,COc1ccc(CCN2C(=O)CCSC2=S)cc1OC,61.4%
5,O=C(CSc1nc2ccccc2c(=O)n1-c1ccccc1)Nc1ccc(C(=O)/C=C/c2ccc(Cl)cc2)cc1,110%
6,COc1cc([C@@H]2NC(=O)NC(C)=C2C(=O)Nc2nc(-c3ccc(Cl)cc3)cs2)ccc1O,103%
7,Cc1ccc2sc3c(NCCCNCCO)nc4ccccc4c3c(=O)c2c1,66.9%
8,Clc1ncccc1Nc1ccc2nnc(-c3ccncc3)n2n1,112%
9,O=c1c2cc(F)ccc2sc2c(NCCCNCCO)nc3ccc(Cl)cc3c12,77.1%
10,O=C(COc1cc(O)c2c(=O)cc(-c3ccccc3)oc2c1)Nc1ccccc1C(F)(F)F,-13.9% (active)
11,O=C(c1ccccc1)N(C(=S)NCCc1ccc(Cl)cc1)c1ccccc1,82.5%
12,CCOC(=O)c1sc(-c2ccc(OS(=O)(=O)c3ccc(Br)s3)c(C=O)c2)nc1C,-1.6% (active)
13,Cc1nc(Nc2ccccn2)sc1C(=O)/C=C/c1ccc(Cl)cc1,61.5%
14,O=c1oc2ccc(Cl)cc2c(=O)n1-c1ccc(I)cc1F,11%
15,COC(=O)/C(CCC=C(C)C)=C1\[C@@H](OC(C)=O)C[C@@]2(C)[C@H]1C[C@@H](O)[C@H]1[C@@]3(C)CC[C@H](NC(=O)c4cnccn4)[C@@H](C)[C@@H]3CC[C@@]12C,117%
16,O=c1oc2ccc(I)cc2c(=O)n1-c1ccc(Cl)cc1F,10.5%
17,COc1ccc(/C=C/C(=O)c2ccc3cc(OC)c(OC)cc3c2)cc1OC,65.1%
18,COC(=O)c1cc2c(n1Cc1ccccc1)-c1oncc1CCC2,102%
19,CNC(=O)c1cc(Oc2ccc(CC(=O)Nc3cc(C(C)(C)C)cn3C)cc2)ccn1,108%
20,COc1ccc(OC)c(NC(=O)/C(C#N)=C/c2ccco2)c1,114%

row,SMILES,growth
1,CCOc1c(Br)cc(C2C(C(=O)OC)=CN(C)C=C2C(=O)OC)cc1OC,69.3%
2,O=Cc1c(OCc2cnnn2CC(=O)Nc2ccc(Cl)cc2)ccc2ccccc12,118%
3,N[C@@H](CC/[N+]([O-])=N/O)C(=O)O,104%
4,Fc1cccc(COc2ccc(Nc3ncnc4onc(-c5ccccc5)c34)cc2)c1,49.1%
5,COc1ccc(Nc2nc(N/N=C/c3ccc(O)cc3)nc(Nc3ccc([N+](=O)[O-])cc3)n2)cc1,115%
6,COc1ccc(Nc2cc(C)nc(NCc3ccccc3)n2)cc1,37.9%
7,COc1cc(/C=C2\CCC/C(=C\c3cc(CN4CCCCC4)c(O)c(OC)c3)C2=O)cc(CN2CCCCC2)c1O,115%
8,CCCCCCCCCCCCCCn1cc(C2=C(c3coc4ccc(OC)cc34)C(=O)NC2=O)c2ccccc21,102%
9,CCCCCCC(O)(c1ccc(F)cc1)C(CN1CCOCC1)c1ccccc1 (stereo not given),34.2%
10,COc1ccc(/C=C2\N=C(c3ccccc3)N(c3ccc(-c4nc5ccc(C)cc5s4)cc3)C2=O)cc1,104%
11,O=C(Nc1ccc(F)cc1F)c1cc(Cl)ccc1O,17.4%
12,O=Nc1c(O)ccc2ccccc12.O=Nc1c(O)ccc2ccccc12.O=Nc1c([O-])ccc2ccccc12.[Fe+3],127%
13,COc1cc(/C=C2\CN(S(=O)(=O)c3ccccc3)C/C(=C\c3cc(CN4CCCC4)c(O)c(OC)c3)C2=O)cc(CN2CCCC2)c1O,26.8%
14,COC(=O)/C(=C\c1c(-c2ccccc2)[nH]c2ccccc12)S(C)(=O)=O,67.2%
15,CSc1nc2c(c(=O)[nH]1)N=C1c3ccccc3C(=O)C1C(c1ccc(F)cc1)N2 (stereo not given),78.2%
16,Cc1ccc2[nH]c(=O)cc(-n3nncc3Cn3c4ccccc4c4ccccc43)c2c1,118%
17,Cc1cccc2c(=O)c3c(sc12)c(NCCN)nc1ccccc13,-73.7% (active)
18,O=C(Nc1ccc(C23CC4CC(CC(c5ccccc5)(C4)C2)C3)cc1)c1cccs1,76.9%
19,COc1ccc(CCN2CCC(CN(C)Cc3cnn(-c4ccccc4)c3)CC2)cc1,45.5%
20,COc1ccccc1N1CCN(C(CNS(=O)(=O)c2ccc(Cl)cc2)c2cccnc2)CC1 (stereo not given),111%
